This is an account of results in PubChem BioAssay (NCI).

This is part of a sample that, as a whole, favours compounds with a hit. Of some 83,000 tested, about 20% had one in any assay.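 Results are percent growth after 48 hours of single-concentration exposure. 100 means growth as in untreated cells, lower positive values show inhibition; negative values down to -100 show cell death.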 Unmarked numbers belong to inactive results. Active and inactive are the calls of the source. Rule for the calls: active = growth percent below 10; inactive = the rest.

The assay concerns NCI-H23 lung. In words: NCI-60 one-dose screen, 48 h (100 = growth as untreated, 0 = no growth, -100 = all killed). The settings on record: 10 µM unless noted.
As to `NC(=O)n1c(=O)n(-c2cccc(C(F)(F)F)c2)c(=O)c2cc(-c3ccc(F)cc3F)ccc21`, the growth was -6% (active).
The result for `O=C1CSC(c2cn(-c3ccccc3)nc2-c2ccc(Cl)cc2)N1c1ccccc1` (stereo not given) reads 96.9%.
In the case of `COc1ccc(/C=N/NC(=O)CSc2nc(-c3cnccn3)cc(-c3cccs3)c2C#N)cc1` it was 72.8%; in that of `C#Cc1cc(OC)c(C(=O)Nc2ccc(F)cc2C(=O)Nc2cccc(S(=O)(=O)C(F)(F)F)c2)cn1`, -49.4% (active); in that of `CN1c2ccccc2Sc2cc(/C=N/Nc3ccnc4cc(Cl)ccc34)ccc21`, 91.6%.
The result for `O=C(/C=C/c1cccc(F)c1)c1cccc(OCCCOc2cccc(C(=O)/C=C/c3cccc(F)c3)c2)c1` reads 49.2%.
For the molecule `CN1CCN(Cc2ccc(NC(=O)c3cncc(C#Cc4cnc(N)nc4)c3)cc2C(F)(F)F)CC1`, the growth was 26.5%.
In the case of `O=C(CSc1nc2ccccc2c(=O)n1-c1ccc(Cl)c(Cl)c1)Nc1ccc(S(=O)(=O)Nc2ccc(Cl)nn2)cc1` it was 91.6%.
The result for `Cc1[nH]c(C(=O)Nc2ccc(C(N)=O)cc2N2CCOC(C)C2)c(Cl)c1Cl` (stereo not given) reads 96.2%.
In the case of `N#Cc1nc(-c2ccccc2)oc1N1CCC(C2(C(F)(F)F)N=N2)CC1` it was 91.6%; in that of `C/C(=C(\c1ccc(O)cc1)c1ccc(OCCN2CCCCCC2)cc1)c1ccc(Cl)cc1`, -80.3% (active).
In the case of `COc1ccc(C(=O)c2c(N)c(C#N)cn2-c2ccc(Cl)cc2Cl)cc1`, the growth is 93.3%.
With `C#C[C@]1(O)CC[C@H]2[C@@H]3CC=C4c5sc(Nc6cccc(F)c6)nc5CC[C@]4(C)[C@H]3CC[C@@]21C`, the growth is 27.8%.
In the case of `C[C@@H]1OCC2(CCN(c3cnc(C(=O)Nc4cc(F)cc5cccnc45)cn3)CC2)[C@@H]1N` it was 82.2%.
Regarding `Cn1c(SCC(=O)c2ccc(F)cc2)nc2ccccc2c1=O`, the growth is 84.5%.
For `O=C(CCCCCC/C=C\c1csc(Br)n1)NO`, the growth is 95.2%.
As to `COc1ccc(-c2cc(-c3ccc(N4CCOCC4)cc3)n3c(n2)nc2ccccc23)cc1OC`, the growth was 98%.
The result for `CN(C)c1cccc2c(S(=O)(=O)Nc3cccc(-c4csc(NC(=O)CCCCCN5CCN(CCO)CC5)n4)c3)cccc12` reads 81.3%; that for `O=c1nc(Nc2ccc([N+](=O)[O-])cc2O)sc2ccccc12`, 40.4%.
For the molecule `CCc1cc(OC(=O)N2CCC(N3CCCCC3)CC2)ccc1Nc1cc(-c2ccc(-n3cccn3)cc2)[nH]n1`, the growth is 80.3%.
The result for `COc1ccc(-c2c(C(N)=O)c(N)n(Cc3nc4ccccc4[nH]3)c(=O)c2C#N)c(OC)c1` reads 93.1%; that for `CCOC(=O)Nc1ccc2c(ccn2C(=O)c2cccc(F)c2)c1`, 41.4%.
The result for `CN(C)CCCOc1ccc(C(=C(c2ccccc2)C2CCCC2)c2ccc(OCCCN(C)C)cc2)cc1` reads -78.8% (active); that for `CN1CCC[C@]2(C)[C@H]3CC[C@@H]4[C@@H]5[C@H]6OC[C@@]5(CCC6(C)C)CC[C@@]4(C)[C@]3(C)CC[C@H]2C1(C)C`, 91%; that for `CNC(=O)c1cc(-c2ccc(NC(=S)Nc3cccc(C(F)(F)F)c3)cc2)nc2cccnc12`, 92.4%.
As to `CC1(C)C=Cc2cc(/C(N)=N/C(N)=N/c3nc4ccccc4s3)ccc2O1`, the growth is 58.3%.
For the molecule `C#Cc1cc(C(=O)Nc2ccc(CNCCN3CCOCC3)c(C(F)(F)F)c2)ccc1C`, the growth is 92.2%.
Take `CC(C)(O)c1cncc(-c2ccc3ncc(C#N)c(N4CCc5cc(F)c(Cl)cc54)c3c2)c1`: the growth was 26.8%.
The result for `CN1CCN(Cc2ccc(/C=N/Nc3ccnc4cc(Cl)ccc34)cc2)CC1` reads 89.2%; that for `Cc1ccc(C(=O)CSc2nnc(-c3ccc(-c4ccc(Cl)cc4)nc3C)o2)cc1`, 93%.
In the case of `Cc1ccccc1N1CCN(C2=C(Cl)C(=O)c3ncccc3C2=O)CC1` it was 38.1%; in that of `O=C1Nc2ccccc2/C1=C/c1ccc(OCC(=O)c2ccccc2)cc1`, 101%.
On to `CC1=C(C)C(=O)C(Nc2ccc3c(c2)OCCO3)=C(Br)C1=O`, for which the growth is 85.2%.
In the case of `CCN(CC)c1ccc(/C=N/NC(=O)c2ccc(S(N)(=O)=O)cc2)c(O)c1` it was 20.7%; in that of `Cc1ccc(S(=O)(=O)NCCCNc2nc(Nc3ccc(N4CCN(C)CC4)cc3)nc3ccsc23)cc1`, 75.6%; in that of `CN1CCN(Cc2ccc(NC(=O)c3cncc(C#Cc4cnc5ccc(NCCO)nn45)c3)cc2C(F)(F)F)CC1`, -40.2% (active).
Turning to `COC(=O)c1cccc(NC2=C(Cl)C(=O)c3nc(C)ccc3C2=O)c1`, the growth was 53.1%.
With `O=C1Nc2cc(Cl)ccc2/C1=C\c1ccc(OCc2ccccc2)cc1`, the growth is 94.3%.
Consider `Cc1ccc(-c2csc(N/N=C/c3cccs3)n2)cc1`, for which the growth is 79.4%.
The result for `O=[N+]([O-])c1ccc(NC(=S)NNC(=S)Nc2ccc(Br)cc2)cc1` reads 86.1%.
